c-Myc SMM: c-Myc (human) binding; P01106; small molecule microarray, His-c-Myc binding, anti-His fluorescence; calls only; 1.5% of 17,000 active;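 active = spot fluorescence over background with P-value below 7% in all four replicate spots, showing protein binding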
mut p53 SMM: mutant p53 (human) binding; AID 624136; 0.4% of 17,000 active; small molecule microarray binding, anti-GST fluorescence; calls only;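 active = compounds whose four printed spots each glow above background more than chance allows, each with a p-value under 7%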
STAT3 binder: binds human STAT3 on microarray; 0.2% of 17,000 active; calls only; Small molecule microarray, His-STAT3 binding, anti-His fluorescence; AID 624138;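 active = compounds whose four printed spots each show fluorescence over background unusually high for their array block, chance value under 7%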
Target sequence (P40763 whole entry, looked up): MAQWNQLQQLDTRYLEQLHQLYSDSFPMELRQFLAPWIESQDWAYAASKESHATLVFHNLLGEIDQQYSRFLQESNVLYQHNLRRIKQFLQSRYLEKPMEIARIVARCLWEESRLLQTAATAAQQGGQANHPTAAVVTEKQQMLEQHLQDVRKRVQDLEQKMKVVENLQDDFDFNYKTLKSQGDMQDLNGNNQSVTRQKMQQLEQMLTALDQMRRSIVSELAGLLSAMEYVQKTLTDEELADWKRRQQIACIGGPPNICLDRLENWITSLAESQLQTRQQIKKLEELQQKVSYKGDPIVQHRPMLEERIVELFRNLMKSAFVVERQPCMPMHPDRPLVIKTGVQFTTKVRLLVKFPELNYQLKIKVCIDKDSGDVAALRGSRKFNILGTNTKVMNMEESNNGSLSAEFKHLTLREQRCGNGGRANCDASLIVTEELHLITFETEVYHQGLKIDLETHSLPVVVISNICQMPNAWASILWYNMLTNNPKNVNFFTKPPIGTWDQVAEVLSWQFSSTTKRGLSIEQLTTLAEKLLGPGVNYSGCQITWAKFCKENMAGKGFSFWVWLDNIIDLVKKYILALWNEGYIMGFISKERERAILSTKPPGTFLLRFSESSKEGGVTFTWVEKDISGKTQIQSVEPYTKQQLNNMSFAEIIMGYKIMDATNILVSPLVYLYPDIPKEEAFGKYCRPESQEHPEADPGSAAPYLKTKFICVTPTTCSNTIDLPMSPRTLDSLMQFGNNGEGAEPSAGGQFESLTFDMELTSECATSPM
p53 PUMA act: re-activators of the mutant p53 pathway; SW480 PUMA-promoter luciferase, p53 mutant reactivation; activation, % at 9.98 µM; 1.5% of 28,000 active; AID 624151; in the data active = activation above about 52%
NFkB SMM: binds human NF-kappa-B p105 on microarray; AID 624139; Small molecule microarray, anti-His fluorescence binding; P19838; calls only; 1.3% of 17,000 active;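 active = spot fluorescence over background significantly raised, with a chance value under 7% in all four replicate spots of the compound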;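 also: probe protein is his-tagged human p50 processed subunit at 1 µg/ml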
A number is an active result; i = inactive; nt = no result given; + = active, no number. An excerpt weighted towards active compounds, which were near 2.6% of everything screened.

SMILES	c-Myc SMM	mut p53 SMM	STAT3 binder	p53 PUMA act	NFkB SMM
Cc1nn(CCCC(=O)O)c(C)c1[N+](=O)[O-]	+	i	i	i	i
CCn1c(SCc2nc3ccccc3[nH]2)nnc1-c1cccc(Cl)c1	nt	nt	nt	i	nt
C[C@H](CO)N1C[C@H](C)[C@H](CN(C)S(=O)(=O)c2cn(C)cn2)OCCCC[C@H](C)Oc2ccc(NS(=O)(=O)c3cn(C)cn3)cc2C1=O	i	i	i	i	i
CSc1nncc(-c2ccc(Cl)cc2)n1	nt	nt	nt	63	nt
O=C(COc1ccc([N+](=O)[O-])cc1)Nc1cccc(-c2nc3cc(Cl)ccc3o2)c1	nt	nt	nt	59.6	nt
CCCn1nnc(NC(=O)C(C)Oc2ccc(Cl)cc2Cl)n1 (stereo not drawn)	i	i	i	i	i
Cn1c2ccccc2c2nnc(SCC(=O)c3ccc(Cl)cc3)nc21	+	i	i	i	i
Cc1ccccc1-c1nc2cc(NC(=O)COc3ccc(Cl)cc3)ccc2o1	nt	nt	nt	71	nt
Cc1cccc(NC(=O)CCC(=O)O)c1	+	i	i	i	i
CC(=O)OC1=C(C(=O)c2ccccc2)N(C)S(=O)(=O)c2ccccc21	nt	nt	nt	i	nt
CCOc1ccccc1C(=O)Oc1c(S(=O)(=O)c2ccc(C)cc2)c(C)nn1-c1ccccc1	+	i	i	i	i
CCc1cc2c(SCC(=O)c3ccc(C)cc3)ncnc2s1	nt	nt	nt	64.9	nt
Cc1ccc2nc(-c3cccc(NC(=O)COc4ccc([N+](=O)[O-])cc4)c3)oc2c1	nt	nt	nt	72.3	nt

High-throughput results deposited in PubChem by Broad Institute.
